The full list was thinned out, with hits kept by preference.
Pf apPOL inh = Pf-apPOL DNA polymerase inhibition. inhibition, % at 10 µM. AID 1794808. Recombinant Pf-apPOL, molecular beacon fluorescence, 1.5 h. actives 0.25% (n = 210,000)
mHTT CaM bind = disrupts binding of mutant huntingtin to calmodulin; AlphaScreen His-mHTT/GST-CaM binding, luminescence; inhibition, % at 15 µM; AID 1671202; actives 3.6% (n = 190,000);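 also: 0% = both proteins with DMSO and 100% = one protein alone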
Active calls of the source: *; i = inactive; · = no result shown. Rule as the data show it: active = inhibition above about 50%; inactive = the rest.

SMILES	Pf apPOL inh	mHTT CaM bind
N=C1NC(=O)/C(=C/c2cc(Br)cc(Cl)c2O)S1	-3	9
COc1ccc(Cl)cc1N(CC(=O)N(Cc1ccccc1)Cc1ccccc1)S(C)(=O)=O	-6	65*
CCc1ccc2c(c1)C(=O)C(=O)N2	-4	21
Cc1ccc(/C=C/C2=NC(=C/c3ccc(C)cc3)/C(=O)O2)cc1	0	7
N=C1S/C(=C\c2ccc(-c3ccc(Cl)c(C(=O)O)c3)o2)C(=O)N1c1nccs1	7	99*
CNC(=O)c1cc(C)nc2ccc(F)cc12	-2	14
CCN1c2ccccc2C(=O)NC12CCN(C(=O)c1ccccc1F)CC2	0	12
COc1ccc(S(=O)(=O)NC(c2ccccc2)c2ccccc2)cc1OC	1	-6
O=C1CN(C(=O)CCC2CCCC2)C(c2ccc(F)cc2)c2cc(Br)ccc2N1 (stereo not given)	-3	77*
COC(=O)CNC(=O)N1CCOc2ccc(C)cc21	-6	2
Cc1ccc(N(C(=O)Cc2ccccc2)C2C=CS(=O)(=O)C2)cc1Cl (stereo not given)	3	-4
COc1ccc(C2CC(=O)Oc3c(C(C)C)ccc(C)c32)cc1 (stereo not given)	-7	-36
COc1cc2c(cc1OC)C(C(=O)N1CCCCCC1)C(c1cccnc1)N(C)C2=O (stereo not given)	-2	-1
O=C(O)CCN1C(=O)C(=Cc2ccc([N+](=O)[O-])o2)SC1=S	50*	44
CCCS(=O)(=O)CCC(C)(C)C	-3	-8
CC(C)C(=O)N1CCCC(c2ccnc(Nc3cccc(F)c3)n2)C1 (stereo not given)	-6	11
CC(C)(C)N=C1Nc2ccccc2CNC12CCN(C(=O)c1ccccc1)C2 (stereo not given)	-7	11
c1ccc(C2=NN3C(C2)c2ccccc2OC3c2ccc3c(c2)OCO3)cc1 (stereo not given)	-1	5
Cc1ccc(C)c(S(=O)(=O)NCCC2CCN(C(=O)c3ccccc3)CC2)c1	10	47
COc1ccc(CNC(=O)c2ccc3[nH]c4c(c3c2)CN(C(C)=O)CC4)c(OC)c1	-3	51*
CCN1CCN(Cc2c(O)ccc3c2OC(=Cc2cc(Cl)cc4c2OCOC4)C3=O)CC1	8	55*
CN1CCN(C(=O)CN2C(=O)/C(=C/c3ccc(C(F)(F)F)cc3)Sc3ccccc32)CC1	2	51*
COc1cccc(NC(=O)CN2C(=O)C(c3ccc(Cl)cc3)=NC2(C)C)c1	0	-3
CNCC(O)Cn1c2c(c3ccccc31)CCCC2 (stereo not given)	-12	14
CCOC1=NC2Nc3ccc(Cl)cc3N(C)C2C1c1ccc([N+](=O)[O-])cc1 (stereo not given)	-2	54*
SMILES	Pf apPOL inh	mHTT CaM bind
COc1ccc(CNC(=O)[C@@H]2CC=C[C@@H]3CCN(Cc4ccc(Cl)c(Cl)c4)C(=O)[C@@H]32)cc1	-8	94*
COc1ccc(S(N)(=O)=O)cc1	-4	-2
Cc1cccc(NC(=O)CN2C(=O)C(c3ccccc3)=NC23CCCCC3)c1	-4	-3
O=C(Nc1ccccc1)C1C(c2ccccc2)C1(Cl)Cl (stereo not given)	-8	-33
COc1ccc(OC)c(NC(NC(=O)c2ccco2)C(=O)c2ccc(Cl)cc2)c1 (stereo not given)	-6	67*
Fc1ccc(C2=CC(c3ccccc3OC(F)F)n3ncnc3N2)cc1 (stereo not given)	-6	10
CCOc1ccc(/C=C2/SC(N3CCOCC3)=NC2=O)cc1	-2	3
COc1ccc(N(CC(=O)Nc2c(C)cccc2C)S(C)(=O)=O)cc1OC	-4	5
O=C(c1ccccc1)N1CCN(c2ccc(F)cc2[N+](=O)[O-])CC1	-6	10
O=C(Nc1ccc(F)c(Cl)c1)/C(=C/c1cccc([N+](=O)[O-])c1)NC(=O)c1ccccc1F	-9	-3
CCOc1ccccc1NC(=O)C(=O)NCC(c1cccnc1)N1CCc2ccccc2C1 (stereo not given)	-6	-5
NC(=O)CSc1nc2sc3c(c2c(=O)n1CCc1ccccc1)CCC3	-5	-2
COc1cc(C2N(c3ccc(Cl)cc3)C(=O)C3CCCN32)cc(OC)c1OC (stereo not given)	-6	40
COc1cccc(CNC(=O)c2c[nH]n3c(=O)c(Cl)c(C)nc23)c1	-7	52*
COc1ccc(CNC(=O)c2ccc(N3CC4CC(C3)c3cccc(=O)n3C4)c(N)c2)cc1 (stereo not given)	-2	1
COc1ccc(C2C=C(c3ccc(Cl)cc3)Nc3ncnn32)c(OC)c1OC (stereo not given)	-3	89*
O=C(Nc1nccs1)c1ccc(NC(=O)c2ccccc2-c2ccccc2C(=O)O)cc1	-1	84*
CCOc1ccc(N(CC(=O)Nc2ccccc2OCC)S(C)(=O)=O)cc1	-2	15
O=[N+]([O-])c1cccc2c1NC(c1cccc(Cl)c1Cl)C1CC=CC21 (stereo not given)	-3	73*
Cc1cccn2c(=O)c(C(=O)NCc3ccncc3)c(O)nc12	2	-9
Cc1nc2c(C(=O)NCCc3ccccc3)cnn2c(C)c1Cc1ccccc1F	-12	70*
COc1cc(N)c(Br)cc1Br	·	-6
COc1cc(C=C2Oc3cc(OCC=C(C)C)ccc3C2=O)cc(OC)c1OC	2	-22
COc1ccccc1-c1nc(C2CCN(C(=O)Cc3cccc4ccccc34)CC2)no1	-3	9
COc1ccc(C2=N/C(=C\c3ccc(C(C)C)cc3)C(=O)O2)cc1	1	-6
SMILES	Pf apPOL inh	mHTT CaM bind
CCCCSc1nnc2c(n1)OC(c1cc3c(cc1[N+](=O)[O-])OCO3)Nc1ccccc1-2 (stereo not given)	-4	77*
Cc1ccc(C)c(C(=O)N(CCn2cccn2)c2nc3c(F)cccc3s2)c1	-6	-11
CCOCCCNC(=O)c1cnn2c(C)c(Cc3ccc(Cl)cc3)c(C)nc12	-18	65*
O=C(COc1ccc(Br)cc1Cl)NCc1ccc(F)cc1	-8	-11
N#Cc1ccc(CNC(=S)Nc2ccc(Cl)c(Cl)c2)cc1	61*	·
C[C@@H](c1ccccc1)N1C[C@H](COCc2ccccc2)Oc2cc(N3CC[C@@H](N(C)C)C3)ccc2S1(=O)=O	-5	100*
COc1cc(OC)c(CNC2CCCC2)cc1Br	2	-3
CCC(C)NC(=O)CSc1nc2n[nH]c(C)c2c(=N)n1-c1ccc(OC)cc1 (stereo not given)	-4	48
Nc1c2c3c(c(Cl)ccc3[nH]c1=O)C(=O)c1ccccc1-2	0	13
COc1ccc(-c2cc(C(=O)NCc3cccc(Cl)c3)no2)cc1	-1	-12
Cn1nc(-c2ccncc2)nc2c(=O)n(C)c(=O)nc1-2	9	2
O=C(O)CCC(=O)Nc1ccc(-c2nc3cc(Cl)ccc3o2)cc1	-14	9
O=C(NCc1ccccc1F)C1Cc2ccccc2N2CCN(c3cnccn3)CC12 (stereo not given)	48	84*
O=C(NCCCN1CCCC1)c1cc2cn(C3CCCC3)cc2s1	10	16
Clc1ccc(-c2cn3nc(-c4ccccc4)sc3n2)cc1	-6	3
CC1=C(C#N)C(=O)N(CCO)C(=O)/C1=C/c1ccc(-c2ccc3c(c2)COC3=O)o1	-4	60*
CC(C)C[C@@H](COCc1ccc(F)cc1)N1CCN(C(=O)c2cccc(C(F)(F)F)c2)CCC1=O	-5	60*
Cc1c(N2C(=O)c3ccc(-c4nc5ccccc5c(=O)o4)cc3C2=O)cccc1[N+](=O)[O-]	-1	0

Screening results: PubChem BioAssay, University of Kansas High Throughput Screening Laboratory
